Laboratory results as given in PubChem BioAssay (NCI).
This is part of a sample that, as a whole, favours compounds with a hit. Of some 83,000 tested, about 20% had one in any assay.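 48-hour exposure, single concentration, 96-well plates; percent growth endpoint where 0 means no net growth. Active: below 10.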 Calls of active or inactive are those of the source.

Columns and labels:
Test in all cases: NCI-60 one-dose screen, 48 h (100 = growth as untreated, 0 = no growth, -100 = all killed)
Conditions in all cases: 10 µM unless noted
HCT-15 colon = system: HCT-15 colon
HT29 colon = system: HT29 colon
SNB-75 CNS = system: SNB-75 CNS
SNB-19 CNS = system: SNB-19 CNS
U251 CNS = system: U251 CNS
PC-3 prostate = system: PC-3 prostate
SK-MEL-5 melanoma = system: SK-MEL-5 melanoma
UACC-62 melanoma = system: UACC-62 melanoma
LOX IMVI melanoma = system: LOX IMVI melanoma
SK-MEL-28 melanoma = system: SK-MEL-28 melanoma
SK-MEL-2 melanoma = system: SK-MEL-2 melanoma
EKVX NSCLC = system: EKVX NSCLC
SN12C renal = system: SN12C renal
UO-31 renal = system: UO-31 renal
TK-10 renal = system: TK-10 renal
ACHN renal = system: ACHN renal
CAKI-1 renal = system: CAKI-1 renal
CCRF-CEM leukemia = system: CCRF-CEM leukemia
MOLT-4 leukemia = system: MOLT-4 leukemia

Measured: growth

COc1cc2oc(-c3cccc(C(=O)Nc4ccc5c(c4)OCO5)c3)cc(=O)c2c(O)c1OC
inactive: HCT-15 colon 93.6% | HT29 colon 76.3% | SNB-75 CNS 84.6% | SNB-19 CNS 72.1% | U251 CNS 55.8% | PC-3 prostate 72.3% | SK-MEL-5 melanoma 84% | UACC-62 melanoma 81.4% | LOX IMVI melanoma 88.2% | SK-MEL-28 melanoma 89.8% | SK-MEL-2 melanoma 89.9% | EKVX NSCLC 87% | SN12C renal 68.7% | UO-31 renal 82.1% | TK-10 renal 98.6% | ACHN renal 75.3% | CAKI-1 renal 76.9% | CCRF-CEM leukemia 97.2% | MOLT-4 leukemia 101%

N/C(=N\C(N)=N\c1nc2ccccc2s1)c1cccc(Cl)c1
inactive: HCT-15 colon 32.1% | HT29 colon 95.1% | SNB-75 CNS 95.2% | SNB-19 CNS 97.1% | U251 CNS 48.3% | PC-3 prostate 45% | SK-MEL-5 melanoma 104% | UACC-62 melanoma 86.2% | LOX IMVI melanoma 44.1% | SK-MEL-28 melanoma 104% | SK-MEL-2 melanoma 100% | EKVX NSCLC 83.3% | SN12C renal 38.5% | UO-31 renal 33.2% | TK-10 renal 111% | ACHN renal 75.5% | CAKI-1 renal 33.2% | CCRF-CEM leukemia 73.3% | MOLT-4 leukemia 72.5%

COc1cc(/C=N/NC(=O)c2cnn3c2NC(c2ccccc2)C3)ccc1OCc1ccccc1 (configuration not stated)
inactive: SNB-75 CNS 26.1% | SNB-19 CNS 19.3% | LOX IMVI melanoma 22% | SK-MEL-28 melanoma 24.1% | EKVX NSCLC 32.1% | SN12C renal 29.2% | UO-31 renal 32.6% | ACHN renal 10.7% | CCRF-CEM leukemia 17.1% | MOLT-4 leukemia 14.7%
active: HCT-15 colon 2.36% | HT29 colon -35.6% | U251 CNS 4.86% | PC-3 prostate -31% | SK-MEL-5 melanoma 5.94% | UACC-62 melanoma -33.7% | SK-MEL-2 melanoma 6.28% | TK-10 renal -0.854% | CAKI-1 renal 0.476%

O=S(=O)(Nc1ccc(-n2cnc3cc(-c4ccc(O)cc4)ccc32)cc1)c1ccccc1
inactive: HCT-15 colon 87.2% | HT29 colon 95.3% | SNB-75 CNS 88.1% | SNB-19 CNS 90.1% | U251 CNS 65.2% | PC-3 prostate 90.7% | SK-MEL-5 melanoma 66.8% | UACC-62 melanoma 82.3% | LOX IMVI melanoma 81% | SK-MEL-28 melanoma 104% | SK-MEL-2 melanoma 83.2% | EKVX NSCLC 98.4% | SN12C renal 73.4% | UO-31 renal 51.3% | TK-10 renal 113% | ACHN renal 80.6% | CAKI-1 renal 68.7% | CCRF-CEM leukemia 69.9% | MOLT-4 leukemia 71.7%

CCCCCCNC(=O)Oc1ccc(/C(=C(\C)c2ccccc2)c2ccc(OCCCN(C)C)cc2)cc1
active: HT29 colon 2.7%
inactive: HCT-15 colon 25.9% | SNB-75 CNS 86.8% | SNB-19 CNS 80.5% | U251 CNS 67.3% | PC-3 prostate 79.7% | SK-MEL-5 melanoma 92.9% | UACC-62 melanoma 56.1% | LOX IMVI melanoma 80.2% | SK-MEL-28 melanoma 88.3% | SK-MEL-2 melanoma 92.3% | EKVX NSCLC 91.1% | SN12C renal 80.7% | UO-31 renal 57.8% | TK-10 renal 91.2% | ACHN renal 97.9% | CAKI-1 renal 94.8% | CCRF-CEM leukemia 77.6% | MOLT-4 leukemia 62.6%

COc1ccc(C(=O)NNc2nc(Cl)nc(N3CCN(C(c4ccccc4)c4ccccc4)CC3)n2)cc1
active: HCT-15 colon -37% | HT29 colon -57.3% | PC-3 prostate -13.3% | LOX IMVI melanoma -64.3% | CCRF-CEM leukemia -8.69% | MOLT-4 leukemia -39.2%
inactive: SNB-75 CNS 61.5% | SNB-19 CNS 45.4% | U251 CNS 71.4% | SK-MEL-5 melanoma 90.7% | UACC-62 melanoma 33.1% | SK-MEL-28 melanoma 53.9% | SK-MEL-2 melanoma 48.8% | EKVX NSCLC 82.4% | SN12C renal 21.1% | UO-31 renal 87% | TK-10 renal 95% | ACHN renal 22.8% | CAKI-1 renal 21.2%

N#Cc1c(NC(=O)NCc2ccccc2)sc2c1CCCC2
inactive: HCT-15 colon 20.3% | HT29 colon 12.8% | SNB-75 CNS 27% | SNB-19 CNS 34.1% | U251 CNS 26.1% | PC-3 prostate 26.9% | SK-MEL-5 melanoma 13.3% | UACC-62 melanoma 39.3% | LOX IMVI melanoma 24% | SK-MEL-28 melanoma 64.9% | SK-MEL-2 melanoma 45.6% | EKVX NSCLC 57.8% | SN12C renal 35.3% | UO-31 renal 47.2% | TK-10 renal 49.1% | ACHN renal 46.2% | CAKI-1 renal 38.1% | CCRF-CEM leukemia 16.6% | MOLT-4 leukemia 17.7%

CCOc1cccc(-c2nc(N)nc(Nc3ccccc3SSc3ccccc3Nc3nc(N)nc(-c4cccc(OCC)c4)n3)n2)c1
inactive: HCT-15 colon 18.5% | HT29 colon 110% | SNB-75 CNS 90.5% | SNB-19 CNS 55.1% | PC-3 prostate 29.5% | SK-MEL-5 melanoma 88% | UACC-62 melanoma 66.2% | SK-MEL-28 melanoma 93.6% | SK-MEL-2 melanoma 98.1% | EKVX NSCLC 60.5% | SN12C renal 32.9% | TK-10 renal 102% | ACHN renal 59.5% | CCRF-CEM leukemia 46.5% | MOLT-4 leukemia 56.7%
active: U251 CNS 8.24% | LOX IMVI melanoma 4.82% | UO-31 renal -25.5% | CAKI-1 renal 8.02%
